# In the library only some 19% were active in any assay of this set; here they are far more common.
# HepG2 viability: HepG2 cytotoxicity, counter-screen for TGF-b inhibitors; HepG2 CAGA-GFP viability, ATP luminescence, 18 h; Potency, µM (top dose mostly 46.1 µM), for the others: top-dose activity change, negative = cytotoxicity, actives largely listed as cytotoxic; 410,000 tested, 0.76% active; AID 588856; further: potency means the concentration at half of the fitted maximal effect
#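 CellTiter-Glo luminescence gave cytotoxicity after 18 hours at 37 degrees C. The cells were HepG2 CAGA-GFP in 1% FBS DMEM, stimulated with 500 pg/mL TGF-beta after compound addition. %Activity was normalised to no-cell wells (complete cell-killing) and DMSO (no toxicity), and curves were fitted and classified.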
# TGFb inhibitor: TGF-b pathway inhibition. HepG2 CAGA-GFP TGF-b/SMAD3 reporter, GFP fluorescence, 18 h; TGF-beta stimulated, 500 pg/mL final. Potency, µM (top dose mostly 46.1 µM), for the others: at the top dose activity, negative = inhibition, usual class: inhibitors. 410,000 tested, 1.2% active; further: potency means the concentration at half of the fitted maximal effect; on the % scale 0 is the no-effect control and ±100 the full control effect; nearly all actives have a fitted effect of over 65% in size
#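 Cell-based qHTS in HEPG2 carrying a CAGA-GFP Smad reporter; compounds added before 500 pg/mL final TGF-beta, 18 h incubation at 37 degrees C, GFP fluorescence quantified per cell by imaging cytometry.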
# ASM inhibitor: blocks human secretory acid sphingomyelinase; 340,000 tested, 0.006% active; Potency, µM (titrated, usually from 57.5 µM), inactives show at the top dose activity change, negative = inhibition, usual class: inhibitors; placental ASM, HMU-PC fluorogenic substrate, 60 min; further: potency means the concentration at half of the fitted maximal effect
# Target sequence (P17405 47-631 limits assumed): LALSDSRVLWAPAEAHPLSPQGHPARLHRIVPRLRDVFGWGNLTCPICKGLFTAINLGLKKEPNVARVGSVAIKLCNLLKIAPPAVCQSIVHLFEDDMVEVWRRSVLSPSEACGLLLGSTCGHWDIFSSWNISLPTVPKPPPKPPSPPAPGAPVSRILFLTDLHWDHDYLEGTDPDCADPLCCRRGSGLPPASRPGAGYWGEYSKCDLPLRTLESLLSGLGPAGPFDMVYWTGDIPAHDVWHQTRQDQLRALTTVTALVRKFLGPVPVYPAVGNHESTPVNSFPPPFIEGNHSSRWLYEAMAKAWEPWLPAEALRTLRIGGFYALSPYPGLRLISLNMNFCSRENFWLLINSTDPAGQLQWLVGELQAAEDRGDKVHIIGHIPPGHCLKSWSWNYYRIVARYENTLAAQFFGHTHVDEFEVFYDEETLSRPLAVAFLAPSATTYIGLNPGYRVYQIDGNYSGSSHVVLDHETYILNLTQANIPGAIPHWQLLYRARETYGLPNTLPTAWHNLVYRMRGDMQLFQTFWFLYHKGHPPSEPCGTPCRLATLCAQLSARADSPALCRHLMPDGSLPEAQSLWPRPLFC
#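 HMU-PC0 cleavage (9 uM final) by human placental ASM, 60 min at 37 °C following 10 min compound exposure at RT; stopped at pH 10, fluorescence Ex 386/Em 447 nm.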
# DT40 TDP1 CPT: DT40-hTDP1 cell growth loss with CPT | chicken DT40 Tdp1-/-;hTDP1 cells + 20 nM CPT, ATP luminescence, 48 h | Potency, µM (highest dose often 46.2 µM), for the others: at the highest dose activity change, negative = growth inhibition, usual class: inhibitors | 420,000 tested, 12% active | AID 686979; further: potency means the concentration at half of the fitted maximal effect; on the % scale 0 is the no-effect control and ±100 the full control effect; nearly all actives have a fitted effect of over 55% in size
#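 Chicken DT40 Tdp1-/- cells complemented with human TDP1, 400 cells/well, exposed to compounds plus 20 nM camptothecin for at least 48 h at 37 C; viability read as ATP content by CellTiter-Glo luminescence.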
# TDP1 cell noCPT: qHTS for Inhibitors of human tyrosyl-DNA phosphodiesterase 1 (TDP1): qHTS in cells in absence of CPT; Potency, µM (titrated, usually from 46.2 µM), without a hit: at the top dose activity change, negative = growth inhibition, usual class: inhibitors; DT40 Tdp1-/- hTDP1 cells, no CPT, ATP luminescence, 48 h; 420,000 tested, 15% active; further: potency means the concentration at half of the fitted maximal effect; on the % scale 0 is the no-effect control and ±100 the full control effect; nearly all actives have a fitted effect of over 55% in size
#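 A cellular qHTS used chicken DT40 cells lacking endogenous Tdp1 but carrying stably transfected human TDP1. Compounds were applied without camptothecin, and cell growth kinetics were judged by ATP-dependent luminescence after ≥48 hr.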
# IL-1B inflam inh: inflammasome signaling inhibition, IL-1 beta readout. activity change, % at 57.5 µM. THP-1 LPS/ATP IL-1B secretion, AlphaLISA, 16 h; stronger effect = lower value. 360,000 tested, 4.7% active. AID 743279; in the data active means activity change below about -50%; inconclusive means mostly about -30% to -49%; further: on the % scale 0 is the no-effect control and ±100 the full control effect
#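 Secreted IL-1B measured by AlphaLISA bead assay after 16 h compound exposure of THP-1 cells; compounds (final up to 57.5 uM) added 1 h before LPS (250 ng/mL) and ATP (1.25 mM) stimulation; lower signal means less secretion.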
# * marks the source's active call; other numbers are inactive results; u = inconclusive; x = not tested or not shown; [ ] = dose if it differs, or a comment. Unless noted, the call rests on the fitted dose curve; in most records, active means well fitted curve in the direction sought with a large enough effect; inconclusive means small, poorly fitted or top-dose-only effect, or another doubt; inactive means no such curve, though single readings can be large; an effect the other way counts as inactive or inconclusive.
SMILES,HepG2 viability,TGFb inhibitor,ASM inhibitor,DT40 TDP1 CPT,TDP1 cell noCPT,IL-1B inflam inh
CC(=O)Nc1ccc(N/C(N)=N/c2nc(C)cc(C)n2)cc1,0%,10%,-3%,u,u,-93*
CCCN(C(=O)Cn1c(C(F)(F)F)nc2ccccc21)C1CCS(=O)(=O)C1 (configuration not stated),3%,15%,3%,-13%,2%,13
O=C(NCc1cccs1)c1ccc2c(c1)sc1nc(-c3ccc(F)cc3)cn12,-20%,-13%,x,-20%,u,x
O=S(=O)(c1ccc(OCC(O)CNC23CC4CC(CC(C4)C2)C3)c(Cl)c1)N1CCOCC1 (configuration not stated),13µM*,u,-1%,u,16µM*,-78*
COc1ccc(NC(=O)c2ccc(NC(=O)CCS(=O)(=O)c3cccs3)cc2)cc1OC,-4%,0%,x,-26%,u,x
Cc1ccc(C)c(Nc2ncnc(N)c2[N+](=O)[O-])c1,-15%,-8%,-1%,-2%,-21%,0
Cc1ccc(-c2nc(SCC(=O)Nc3cc(C)on3)c3c(=O)n(C)c(=O)n(C)c3n2)cc1,-19%,-26%,3%,12µM*,15µM*,0
CC(=O)NC1=NN(C(C)=O)C(C)(c2ccccc2)S1 (configuration not stated),-20%,1%,5%,5.8µM*,5.8µM*,23
CC(CC(=O)NCc1ccc(Cl)cc1)CC1=NS(=O)(=O)c2ccccc2N1 (configuration not stated),-17%,u,x,u,u,x
CCOc1ccc(CCN2C(=S)N([C@@H](CC(C)C)CN3CCCC3CN3C(=S)NC[C@@H]3CC(C)C)C[C@@H]2Cc2ccc(O)cc2)cc1 (some centres not stated),-13%,u,u,18µM*,u,u
CCOC(=O)Cc1nnc(NC(=O)C(CC)Sc2nc(C)cc(=O)[nH]2)s1 (configuration not stated),1%,1%,14%,u,16µM*,5
CC1CCCCC1NC(=O)CN(C)S(=O)(=O)c1ccc2c(c1)c(=O)n(C)c(=O)n2C (configuration not stated),9%,7%,-2%,-5%,-4%,-12
COc1ccc(-c2nc(C)c(CCNC(=O)c3ccccc3Br)s2)cc1OC,-19%,-16%,x,u,u,x
CCCCn1c(CNC(=O)C(C)(C)C)nc2ccccc21,-3%,-1%,1%,-6%,u,9
CCOC(=O)c1c(N)sc2c1CCC1C(=O)N(C3CCCCC3)C(=O)C21 (configuration not stated),7%,0%,6%,u,26µM*,-19
CC(C)Oc1ccc(C(=O)Nc2c(C(=O)Nc3cccc(F)c3)oc3ccccc23)cc1,4%,-30%,x,u,u,x
CC1(C(=O)Nc2nccs2)CCN1C(=O)C1(c2ccccc2)CC1 (configuration not stated),2%,-16%,x,-24%,-26%,-12
CN[C@H]1CCc2cc(OC)c(OC)c(OC)c2-c2ccc(N(C)CC(OC)OC)c(=O)cc21,-8%,u,-10%,7.3µM*,6.5µM*,48
CCOc1ccccc1/C=N\Nc1cnn(Cc2ccccc2)c(=O)c1Cl,10%,2%,8%,23µM*,u,u
CN1CCc2c(OCC(=O)N3N=C(c4cccs4)CC3c3ccc(F)cc3)cccc2C1=O (configuration not stated),-62%,u,-7%,12µM*,29µM*,-67*
C=CCNS(=O)(=O)c1ccc2c(c1)n(C)c(=O)n2C,-11%,u,-1%,9%,-1%,0
CCOC(=O)c1ccc(NC(=O)CN2C(=O)C(C)(C)c3ccccc32)cc1,-9%,-7%,x,u,u,x
CCOc1ncccc1C(=O)Nc1cccc(C(=O)Nc2cccc(S(=O)(=O)CCO)c2)c1,2%,20%,-6%,u,7.3µM*,u
CC(C)c1ccc(C2(C)NC(=O)N(C(C)C(=O)Nc3ccc(N4CCOCC4)cc3)C2=O)cc1 (configuration not stated),0%,17%,-1%,15µM*,26µM*,7
Cc1ccc(CNC(=O)C2CCN(S(=O)(=O)c3ccc4c(c3)CCCN4C(=O)C3CCC3)CC2)cc1,-4%,u,x,21µM*,7.3µM*,x
O=C(Nc1cccc(-c2cccc(Cl)c2)c1)C1CCN(Cc2ccon2)CC1,-43%,u,-9%,13µM*,29µM*,-61*
